Screens: PubChem BioAssay, National Center for Advancing Translational Sciences (NCATS)
Rows were chosen to be rich in hits. Some 7.1% of all compounds tested hit in one or more screens of this group.
Lassa entry: inhibitors of Lassa virus binding or entry into cells; Lassa virus pseudotyped entry inhibition, cell-based qHTS; Potency, µM (top dose mostly 49.2 µM), for inactives: at the top dose activity change, negative = inhibition, actives largely listed as inhibitors; 18,000 tested, 4.1% active; AID 720533
MARV entry inh: inhibitors of Marburg virus binding or entry into cells. Marburg virus pseudotype entry/binding inhibition, cell-based. Potency, µM (top dose mostly 49.2 µM), inactives show top-dose activity change, negative = inhibition, actives largely listed as inhibitors. 18,000 tested, 6.5% active
Starred values were filed as active, the others as inactive; ? = inconclusive; · = no result shown; [ ] = remark or other dose. The call rests on the fitted dose curve; tested in HEK293 cells. On the % scale 0 is the no-effect control and ±100 the full control effect; potency means the concentration at half of the fitted maximal effect.

SMILES	Lassa entry	MARV entry inh
COC1=C[C@H](C(=O)N[C@H]2CCCC[C@H]2NC(C)=O)[C@@]2(C)Cc3ccccc3[C@@H]2CC1=O	24%[8.59 µM]	-12%[8.59 µM]
Cc1ccc2c(-c3ccnc(Nc4ccccc4)n3)c(-c3ccc(F)cc3)nn2n1	?	3.5µM*
COc1ccc(Nc2ncc(-c3ccccc3)o2)cc1OC	·	-31%
O=C(NN=C1C[C@@H](O)[C@H](O)[C@H]2[C@@H]3C(=O)N(c4cccc(Oc5ccccc5)c4)C(=O)[C@@H]3CC[C@H]12)OCc1ccccc1	·	4%[8.59 µM]
CC[N+](CC)(CC)CCOc1ccc(/C=C\c2ccccc2)cc1	20µM*	?
O=C1NC2CCCCN2C12CCN(CCCN1c3ccccc3CCc3ccc(Cl)cc31)CC2 (stereo unspecified)	28µM*	7.1µM*
CCc1nc(N)nc(N)c1-c1ccc(Cl)cc1	?	14µM*
COc1ccc(O)c(CN2CCC3(CC2)c2ccccc2[C@@H](NC(=O)c2cccc(F)c2)[C@@H]3OC)c1	-28%	?
COc1ccc(CN2CCNCC2)c(OC)c1OC	0%[17.8 µM]	9%[17.8 µM]
CC(C)c1c(C(=O)NCC(C)(C)N2CCOCC2)cnn1-c1nccc(-c2cccs2)n1	-4%	-16%
C#CCNc1ccc2c(c1)OC[C@H](C)NS2(=O)=O	·	8%
COc1ccc(O[C@H]2C=C[C@@H](c3ccccc3)O[C@H]2CON=C(C)CCN2CCCc3nc(C)c(C)cc32)cc1	2%[8.59 µM]	?
CCN1C(=NCC(C)C)N[C@H](c2ccccc2)[C@H](C(=O)OC)[C@H]1C	?	8%[8.59 µM]
C=CCOC(=O)C1=C(C)N(CC)C(=O)NC1c1ccccc1 (stereo unspecified)	5%[8.59 µM]	-5%[8.59 µM]
COc1ccc([C@]23Cc4cc(OC)c(OC)cc4[C@H](O2)C2=C(CC(C)(C)CC2=O)O3)cc1	-7%[8.59 µM]	20%[8.59 µM]
CO[C@H]1C[C@@H]2CC[C@@H](C)[C@@](O)(O2)C(=O)C(=O)N2CCCC[C@H]2C(=O)O[C@H]([C@H](C)C[C@@H]2CC[C@@H](OCCO)[C@H](OC)C2)CC(=O)[C@H](C)/C=C(\C)[C@@H](O)[C@@H](OC)C(=O)[C@H](C)C[C@H](C)/C=C/C=C/C=C/1C	25µM*	?
COc1ccccc1CCNc1ncnc2sc(C(=O)N3CCCC3)c(C)c12	?	3%
Nc1ncnc2c1ccn2[C@@H]1O[C@H](CO)[C@@H](O)[C@H]1O	2.5µM*	1.4µM*
COC1C(O)C(OC2CC[C@]3(C=O)C4C(OC(C)=O)C[C@@]5(C)C(C6=CC(=O)OC6)CC[C@]5(O)C4CC[C@]3(O)C2)OC(C)C1OC(C)=O (stereo partly specified)	0%	-13%
CC(CCC(=O)OC[C@H]1O[C@H](C#Cc2ccccc2)C=C[C@H]1Oc1ccc(C)cc1)=NO[C@H](C)c1cn([C@H](CO)Cc2ccccc2)nn1	·	2%[8.59 µM]
C[C@]12CC[C@H](O)CC1=CC[C@@H]1[C@@H]2CC[C@]2(C)C(=O)CC[C@@H]12	-14%	-22%
CC1=C[C@@H](COc2ccccc2)O[C@@]2(C1)C(=O)N(Cc1ccccc1)c1ccccc12	7%[8.59 µM]	?
COC(=O)C1=NN=C(C(=O)OC)[C@@]2(C)c3ccccc3NC12 (stereo partly specified)	13%[8.59 µM]	44%[8.59 µM]
CC(C)(C)c1cc(C=C(C#N)C#N)cc(C(C)(C)C)c1O	25µM*	2.8µM*
CCCCCCCCCCOCC(O)CN (stereo unspecified)	32µM*	?
SMILES	Lassa entry	MARV entry inh
Cc1c(C(=O)NCc2cccc(F)c2)sc2ncnc(NCC3CCCO3)c12 (stereo unspecified)	-12%	-18%
C#CCCCON=C1C[C@@H](O)[C@H](O)[C@H]2[C@@H]3C(=O)N(C4CCCCC4)C(=O)[C@@H]3CC[C@H]12	14%[8.59 µM]	?
CC1=C[C@@H](COCc2ccccc2)O[C@@]2(C1)C(=O)N(Cc1ccccc1C(F)(F)F)c1ccccc12	11%[8.59 µM]	5%[8.59 µM]
CC(=O)OC[C@H]1O[C@H](C#Cc2ccccc2)C=C[C@H]1O	5%[8.59 µM]	-3%[8.59 µM]
COCCNc1nc(-c2ccccc2CN(C)C)nc2ccccc12	-24%	13µM*
CC(NCCc1ccc(O)cc1)C(O)c1ccc(O)cc1 (stereo unspecified)	-23%	7%
CCCCC/C=C\C/C=C\C/C=C\C/C=C\CCCC(=O)NCc1ccc(O)c(OC)c1	7.9µM*	?
C=C1C(=O)OC2C1CC/C(C)=C/CCC1(C)OC21 (stereo unspecified)	11µM*	?
NC1(C(=O)O)CC(C(=O)O)C1 (stereo unspecified)	2%	30%
CC(C)OC(=O)c1cn(Cc2c(F)cccc2F)c2sc(-c3ccc(NC(=O)C(C)C)cc3)c(CN(C)Cc3ccccc3)c2c1=O	16µM*	2.5µM*
CC#CCN1c2ccccc2[C@]23CCC(=O)N(CCCOC(C)C)C2=NC(C(=O)OC)=C(C(=O)OC)[C@H]13	11%[8.59 µM]	-12%[8.59 µM]
